These results are taken from PMC4336329 (PLoS ONE, 2015).

The whole screen tested about 310,000 compounds, of which about 14,000 (4.5%) showed an effect of 50% or more. The effect is printed as a negative number. This excerpt belongs to a sample that is enriched for strong results.
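Further: peak tail current of the secondary pulse compared with the same well before compound.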

Sequence of human ether-à-go-go-related gene (hERG) potassium channel (Q12809 whole entry, looked up): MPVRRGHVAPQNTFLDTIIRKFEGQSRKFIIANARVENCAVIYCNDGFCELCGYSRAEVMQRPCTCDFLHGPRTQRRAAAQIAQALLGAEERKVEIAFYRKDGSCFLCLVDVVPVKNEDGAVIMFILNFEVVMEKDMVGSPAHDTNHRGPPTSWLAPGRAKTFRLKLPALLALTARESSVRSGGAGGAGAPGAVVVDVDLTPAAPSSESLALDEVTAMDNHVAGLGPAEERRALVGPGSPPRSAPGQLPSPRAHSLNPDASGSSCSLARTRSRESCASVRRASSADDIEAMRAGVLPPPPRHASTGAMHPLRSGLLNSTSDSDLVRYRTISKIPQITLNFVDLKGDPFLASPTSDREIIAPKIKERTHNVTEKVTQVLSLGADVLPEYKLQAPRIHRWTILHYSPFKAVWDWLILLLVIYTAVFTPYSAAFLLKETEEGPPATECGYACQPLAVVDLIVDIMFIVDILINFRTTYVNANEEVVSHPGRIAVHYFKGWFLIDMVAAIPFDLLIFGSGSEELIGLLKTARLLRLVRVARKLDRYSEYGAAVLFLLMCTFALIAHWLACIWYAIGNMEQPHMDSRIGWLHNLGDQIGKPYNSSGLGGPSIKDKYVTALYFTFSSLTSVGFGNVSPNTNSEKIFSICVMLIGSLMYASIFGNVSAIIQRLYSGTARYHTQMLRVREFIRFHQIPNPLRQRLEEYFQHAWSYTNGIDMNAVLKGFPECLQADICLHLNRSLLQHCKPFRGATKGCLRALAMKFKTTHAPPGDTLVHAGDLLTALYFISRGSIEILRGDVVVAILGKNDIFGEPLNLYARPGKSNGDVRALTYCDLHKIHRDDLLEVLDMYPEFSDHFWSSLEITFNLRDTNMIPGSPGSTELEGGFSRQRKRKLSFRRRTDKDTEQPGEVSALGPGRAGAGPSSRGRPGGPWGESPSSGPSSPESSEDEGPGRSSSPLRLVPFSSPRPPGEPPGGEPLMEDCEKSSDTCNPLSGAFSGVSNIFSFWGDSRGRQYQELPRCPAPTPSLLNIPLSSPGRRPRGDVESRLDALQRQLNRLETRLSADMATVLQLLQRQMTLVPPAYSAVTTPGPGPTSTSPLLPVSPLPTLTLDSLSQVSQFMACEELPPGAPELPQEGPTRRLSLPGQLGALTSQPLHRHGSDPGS

The assay concerns the target human ether-à-go-go-related gene (hERG) potassium channel (human, UniProt Q12809). Description: primary screen, population patch clamp on CHO cells stably expressing hERG; higher = less effect of the substance.
As for `CCn1nccc1C(=O)Nc1nc2ccccc2n1CCN1CCCCC1`, the “hERG current change (%, negative = inhibition) at 10uM” value was -39.8%.

As to `CCN(CC)S(=O)(=O)c1ccc(F)c(C(=O)NCCCN2CCOCC2)c1`, the “hERG current change (%, negative = inhibition) at 10uM” value was -11.7%. The result for `O=C(NCCN1CCOCC1)c1ccccc1N1C(=O)[C@@H]2Cc3c([nH]c4ccccc34)C(c3ccc(F)cc3)N2C1=O` (stereo partly shown) reads -47.2%; that for `CN(CCNC(=O)C1CCC(=O)N(Cc2cccc(F)c2)C1)CCc1ccccc1` (stereo not shown), -46.3%; that for `CC(C)C[C@@]12C(=O)N(c3cccc(Cl)c3)C(=O)N1[C@H](c1ccc(Cl)cc1)[C@@H]1C(=O)N(C3CCCCC3)C(=O)[C@@H]12`, 11.2%.

Regarding `COc1ccc(CCN(C)C(=O)Cc2ccc(-c3ccccc3)cc2)cc1OC`, the “hERG current change (%, negative = inhibition) at 10uM” value was -0.187%. To `CN1CCN(CC(O)COC(c2ccccc2)c2ccccc2)CC1` (stereo not shown) belongs 11.2%; to `CCOC(=O)C1(CCOc2ccccc2)CCN(Cc2ccc(NC(C)=O)cc2)CC1`, -79.3%. The result for `Cc1c(C(=O)NCCSCc2cccc(C(F)(F)F)c2)cnn1-c1ccc(F)cc1` reads -64.6%. Regarding `CN(C)CC1CCCCC1OC(=O)/C=C/c1ccccc1.Cl` (stereo not shown), the “hERG current change (%, negative = inhibition) at 10uM” value came to -33.2%. The result for `Cc1[nH]c2ccccc2c1C(=O)CN1CC=C(c2ccccc2)CC1` reads -52.4%. The result for `CCOC(=O)C1(Cc2ccc(OC)cc2)CCN(C(=O)c2cc(C)nn2C)CC1` reads -40.5%. Take `Nc1ccc2c(c1)nnn2-c1ccccc1`: the “hERG current change (%, negative = inhibition) at 10uM” value is reported as -7.35%. As to `CCOc1ccccc1CN1CCN(Cc2ccon2)CC1CCO` (stereo not shown), the “hERG current change (%, negative = inhibition) at 10uM” value worked out at -42.6%. Turning to `CCN(c1cccc(C)c1)S(=O)(=O)c1cnc[nH]1`, the “hERG current change (%, negative = inhibition) at 10uM” value is given as 9.23%. As for `CCCCCCn1c(=O)[nH]c2c(c1=O)CCC2`, the “hERG current change (%, negative = inhibition) at 10uM” value was -3.06%. With `O=C(c1cccc(OC2CCN(Cc3cccc(OCCO)c3)CC2)c1)N1CCCC1`, the “hERG current change (%, negative = inhibition) at 10uM” value is -2.71%. Consider `COc1ccc(/C=C/c2nc(-c3ccccc3O)n(-c3ccccc3)n2)cc1`, for which the “hERG current change (%, negative = inhibition) at 10uM” value is recorded as -2.17%.

Regarding `O=C(CCC(=O)NC1CCN(Cc2ccccc2)CC1)NCc1ccco1`, the “hERG current change (%, negative = inhibition) at 10uM” value is recorded as -1.88%. To `COc1ccc([N+](=O)[O-])cc1NC(=O)C(C)OC(=O)C1CC(=O)N(Cc2ccco2)C1` (stereo not shown) belongs -57.4%; to `O=C1NC(=S)N/C1=C/c1cc([N+](=O)[O-])ccc1O`, 12.8%; to `COc1cc(OC)cc(-n2nnnc2SCC(=O)Nc2nc3c(s2)CCCC3)c1`, 7.1%. The result for `Cc1nc2ccccc2c(=O)n1-c1cccc(NS(=O)(=O)c2ccccc2)c1` reads -20.9%. With `COc1ccc(SC[C@H](Cc2ccccc2)N2CC[C@@H](C)CCC2=O)cc1`, the “hERG current change (%, negative = inhibition) at 10uM” value is on record as -20.1%. The result for `N#C/C(=C\c1ccc(Cl)cc1)c1nc2ncccc2[nH]1` reads -15.1%. The result for `NC(=O)CSC1=Nc2ccccc2C2=NC(CCC(=O)NCc3ccc(F)cc3)C(=O)N12` (stereo not shown) reads 15.1%; that for `CCCCn1c(SCC(=O)NCc2ccco2)nc2c(sc3ccccc32)c1=O`, -16.8%; that for `CCn1c(=O)c(C(=O)Nc2ccccc2F)c(O)c2ccccc21`, 17.2%. The result for `C/C(=C\c1ccc(Cl)cc1)C(=O)c1c(C)cc(C)[nH]c1=O` reads 9.59%; that for `CN1CCN(CC(=O)Nc2ccc(OC(F)(F)F)cc2)CC1.Cl`, -65.1%; that for `CCc1ccccc1NC(=S)N(CCc1ccncc1)C(C)C`, -29.6%. As to `Cc1cc(C(=O)N/N=C/c2ccc(-c3cccc(Cl)c3)o2)n[nH]1`, the “hERG current change (%, negative = inhibition) at 10uM” value is recorded as 11.3%.

As to `O=C(c1ccc2c(c1)OCO2)C1CCCN(Cc2ccc3cccc(F)c3n2)C1` (stereo not shown), the “hERG current change (%, negative = inhibition) at 10uM” value is -87%. The result for `Cl.OCCN1CCN(CC(O)COc2ccc3c(c2)OCO3)CC1` (stereo not shown) reads 12.7%; that for `Cc1cc(C)nc(N(C#N)CN2C(=O)c3ccccc3S2(=O)=O)n1`, 0.542%; that for `CCOc1ccc(CN(C(=O)c2oc3cc(C)ccc3c2C)C2CCS(=O)(=O)C2)cc1` (stereo not shown), -10%. In the case of `CCc1c(C)nc2ncnn2c1Nc1ccc(C)c(C)c1`, the “hERG current change (%, negative = inhibition) at 10uM” value was -17.6%. To `O=C(CSc1cn[nH]n1)Nc1ccccc1C(F)(F)F` belongs 8.13%. For `COc1ccc(C(=O)Nc2ccc(Nc3ccccc3)cc2)cc1[N+](=O)[O-]`, the “hERG current change (%, negative = inhibition) at 10uM” value was -37%. To `O=C(CSc1cccc(C(F)(F)F)c1)Nc1cc(S(=O)(=O)N2CCCC2)ccc1Cl` belongs -5.28%. To `Cc1occc1-c1nnc(SCC(=O)N2CCCCC2)o1` belongs -8.31%.

In the case of `COc1ccc(CCNC(=O)c2cc3c(=O)n4ccccc4nc3n(CCN3CCOCC3)c2=N)cc1`, the “hERG current change (%, negative = inhibition) at 10uM” value is -77.8%. To `COc1ccc(S(=O)(=O)N2CCN(C(=O)COc3ccc(C)c(C)c3)CC2)cc1OC` belongs -37.1%; to `Br.N=c1n(CC(=O)c2ccc([N+](=O)[O-])cc2)c2ccccc2n1Cc1ccccc1`, -70.1%; to `Cc1ccc2nc(NC(=O)Cn3nc(C)c([N+](=O)[O-])c3C)sc2c1`, -23.5%. To `Fc1ccc(N/N=C(/c2ccccc2)c2ccccn2)cc1` belongs -12.5%. With `Cc1cccc2cc(CN(Cc3cccnc3)C(=O)c3cccs3)c3nnnn3c12`, the “hERG current change (%, negative = inhibition) at 10uM” value worked out at 26.1%.

Consider `CCN(CC)CCNC(=O)c1cc2c(s1)-c1ccccc1SC2`, for which the “hERG current change (%, negative = inhibition) at 10uM” value is listed as -77.8%. The result for `CCOc1ccc(N(CC(=O)Nc2ccccc2C(=O)N2CCCC2)S(C)(=O)=O)cc1` reads 2.43%. In the case of `COCCNc1ccc(S(=O)(=O)N2CCCC2)cn1`, the “hERG current change (%, negative = inhibition) at 10uM” value is listed as 13.2%. The result for `N=c1c2c(-c3ccccc3)c(-c3ccccc3)n(Cc3ccccc3)c2ncn1CCCn1ccnc1` reads -71.2%.

Take `Cn1ncc(C#N)c1/N=C/N(Cc1ccccc1)Cc1ccccc1`: the “hERG current change (%, negative = inhibition) at 10uM” value was -9.12%.

Turning to `COc1ccc(Cl)cc1N1C(=O)C2CCCN2C1c1ccccc1F` (stereo not shown), the “hERG current change (%, negative = inhibition) at 10uM” value was -0.486%. Take `OCCN1CCN(CC#CCC(c2ccccc2)c2ccccc2)CC1`: the “hERG current change (%, negative = inhibition) at 10uM” value was -22.9%.

Turning to `CCc1c(C)nc2cc(-c3cccc(Br)c3)[nH]n2c1=O`, the “hERG current change (%, negative = inhibition) at 10uM” value came out at -3.6%.
